Assay results taken from PubChem BioAssay (Tox21).
Inconclusive results are not listed. Activity calls are given as the source filed them. Unless noted, calls come from the whole dose curve; as a rule, active = well fitted curve in the direction sought with a large enough effect in the repeat runs; inconclusive = weak or mixed curves; inactive = no such curve, though single readings can be large; an effect the other way counts as inactive or inconclusive.

Experiments:
[1] = qHTS assay to identify small molecule agonists of the androgen receptor (AR) signaling pathway in the presence of an antagonist - cell viability counter screen (AID 1259379); note: nearly all actives have a fitted effect of over 25% in size; note: potency is the fitted concentration of half-maximal effect
Method in brief: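 Viability counter screen: CellTiter-Fluor fluorescence, measured in the same wells as the luciferase read-out. MDA-kb2 cells, 3,000/well, with nilutamide at 3.0uM final and compounds at 15 concentrations, 16 hr at 37C, 0% CO2.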

[2] = qHTS assay to identify small molecule antagonists of the estrogen receptor beta (ER-beta) signaling pathway - cell viability counter screen (AID 1259382); note: nearly all actives have a fitted effect of over 55% in size; note: potency is the fitted concentration of half-maximal effect
Method in brief: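 Luminescent ATP read-out (CellTiter-Glo, 30 min, RT) taken in the same wells as the bla reporter assay. HEK293T ER-beta-UAS-bla cells in 2% charcoal-stripped FBS were exposed to compounds with 1nM E2 for 16 hr at 37C.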

[3] = target: Estrogen receptor (Homo sapiens) (UniProt P03372); assay: qHTS assay to identify small molecule agonists of the estrogen receptor alpha (ER-alpha) signaling pathway in the presence of an antagonist (AID 1259383; calls by dose curve; note: nearly all actives have a fitted effect of over 15% in size; note: potency is the fitted concentration of half-maximal effect; for activation: top concentration of the series differs between compounds)
Method in brief: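 Luciferase luminescence (ONE-Glo, 30min at room temperature) measured in VM7Luc4E2 cells after 22hr compound exposure at 15 concentrations, with 10.0nM ICI-182,780 final present; cells express endogenous ER-alpha and carry four EREs upstream of luciferase.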

[4] = qHTS assay to identify small molecule agonists or antagonists of the thyroid stimulating hormone receptor (TSHR) signaling pathway - wild type cell line counter screen (AID 1259384; calls by dose curve)
Method in brief: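 Wild-type Hek293 cells, 800/well, 18 h at 37C, then compound with Ro20-1724 for 30 min RT. cAMP by HTRF (cAMP-d2/anti-cAMP cryptate), 1 h RT, fluorescence read. 15 concentrations, triplicates.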

[5] = target: Thyrotropin receptor (Homo sapiens) (UniProt P16473); assay: qHTS assay to identify small molecule antagonists of the thyroid stimulating hormone receptor (TSHR) signaling pathway (AID 1259385; calls by dose curve; note: nearly all actives have a fitted effect of over 20% in size)
Method in brief: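 TSHR-HEK293 cells (800/well) plated 18 h, then compounds with Ro20-1724 and TSH at 1.5 ng/mL final, 30 min at room temperature. cAMP quantified by HTRF (cAMP-d2/anti-cAMP-cryptate, 1 h); 15 concentrations in triplicate.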

[6] = qHTS assay to identify small molecule agonists of the estrogen receptor alpha (ER-alpha) signaling pathway in the presence of an antagonist - cell viability counter screen (AID 1259386);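 note: cells exposed to compounds for 22 h at 37 °C before the viability read; nearly all actives have a fitted effect of over 30% in size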; note: potency is the fitted concentration of half-maximal effect
Method in brief: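 Read-out: CellTiter-Fluor fluorescence after 1hr reagent incubation, measured in the same wells as the luciferase readout. VM7Luc4E2 cells were exposed to 15 compound concentrations with 10.0nM ICI-182,780 for 22hr at 37C.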

[7] = qHTS assay to identify small molecule antagonists of the progesterone receptor (PR) signaling pathway - cell viability counter screen (AID 1346798); note: nearly all actives have a fitted effect of over 50% in size; note: potency is the fitted concentration of half-maximal effect
Method in brief: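 Same-well multiplex: after 16 hr at 37C with compound and R5020 stimulation, HEK293T cells carrying a UAS-bla reporter received LiveBLAzer substrate (2 hr RT), then CellTiter-Glo (30 min RT) for luminescent viability.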

[8] = qHTS assay to identify small molecule antagonists of the TGF-beta/Smad signaling pathway - cell viability counter screen (AID 1346824); note: nearly all actives have a fitted effect of over 50% in size
Method in brief: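 SBE-bla HEK 293T cells, incubated overnight, then compound plus 0.25 ng/mL TGF-beta1 (stock added) for 5 hr at 37 C. Viability was read in the same wells by CellTiter-Glo luminescence after 30 min at room temperature.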

[9] = qHTS assay to identify small molecule agonists of the TGF-beta/Smad signaling pathway - cell viability counter screen (AID 1346829); note: top concentration of the series differs between compounds; nearly all actives have a fitted effect of over 45% in size
Method in brief: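 SBE-bla HEK 293T cells plated overnight, compound exposure 5 hr at 37 C. Viability read in the same wells by CellTiter-Glo luminescence after 30 min at room temperature, following the beta-lactamase read.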

[10] = qHTS assay to identify small molecule agonists of the TGF-beta/Smad signaling pathway (AID 1346859; active = well fitted activation curve with a large enough effect in the signal ratio in the repeat runs, not every such curve was filed as active; the % refers to the signal ratio; note: series mostly up to about 77 µM)
Method in brief: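 Smad-responsive beta-lactamase reporter cells (HEK 293T) received compounds from DMSO stocks after overnight attachment, were incubated 5 hr, then treated 2 hr with FRET substrate before dual-emission fluorescence measurement (405 nm excitation).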

[11] = target: Thyrotropin-releasing hormone receptor (Homo sapiens) (UniProt P34981); assay: qHTS assay to identify small molecule antagonists of the thyrotropin-releasing hormone receptor (TRHR) signaling pathway (AID 1346877; active = well fitted inhibition curve with a large enough effect in the repeat runs, not every such curve was filed as active; note: potency is the fitted concentration of half-maximal effect)
Method in brief: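 HEK293/TRHR cells, 18 h, 37 °C; Ca2+ dye 2 h; cpd 5 min RT; TRH 1 nM final; fluorescence read 3 min, 1 s intervals; 15 concs, triplicate.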

[12] = target: Thyrotropin-releasing hormone receptor (Homo sapiens) (UniProt P34981); assay: qHTS assay to identify small molecule agonists of the thyrotropin-releasing hormone receptor (TRHR) signaling pathway (AID 1346891; calls by dose curve;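 note: HEK293 cells expressing TRHR with calcium dye readout; series mostly up to about 58 µM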)
Method in brief: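 Agonist-mode calcium mobilisation screen: TRHR-transfected HEK293 cells cultured overnight (18 h), dye-loaded for 2 h at 37 °C, exposed to compounds, and monitored by fluorescence for 3 min.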

[13] = Human pregnane X receptor (PXR) small molecule agonists, qHTS cell viability counter screen (AID 1346977); note: nearly all actives have a fitted effect of over 50% in size; note: potency is the fitted concentration of half-maximal effect
Method in brief: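 Measures live-cell protease fluorescence (CellTiter-Fluor) in PXR-Luc HepG2 cells treated 24hr with compounds at 37C. Cells had 5hr to attach before pin transfer of DMSO solutions.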

[14] = qHTS assay to identify small molecule agonists of the estrogen receptor beta (ER-beta) signaling pathway - cell viability counter screen (AID 1259380); note: nearly all actives have a fitted effect of over 30% in size; note: potency is the fitted concentration of half-maximal effect
Method in brief: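 Luminescence read-out (CellTiter-Glo, 30 min, room temp) taken in the same wells as the beta-lactamase reporter assay; ER-beta-UAS-bla HEK293T cells exposed to DMSO-dissolved compounds for 16 hr at 37C in 2% charcoal-stripped FBS medium.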

[15] = target: Androgen receptor (Homo sapiens) (UniProt P10275); assay: qHTS assay to identify small molecule agonists of the androgen receptor (AR) signaling pathway in the presence of an antagonist (AID 1259381; calls by dose curve; note: nearly all actives have a fitted effect of over 15% in size)
Method in brief: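 Luciferase read-out (ONE-Glo, 30min room temperature) in MDA-kb2 MMTV-reporter cells; agonist mode run in presence of AR antagonist nilutamide, 3.0uM final. Compounds tested as 15-point series, 16hr exposure at 37C, 0% CO2.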

[16] = target: Progesterone receptor (Homo sapiens) (UniProt P06401); assay: qHTS assay to identify small molecule agonists of the progesterone receptor (PR) signaling pathway (AID 1346784; calls by dose curve; note: nearly all actives have a fitted effect of over 30% in size)
Method in brief: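 Agonist mode, quantitative HTS format in a HEK 293T line expressing a UAS-controlled beta-lactamase reporter; 16 hr compound exposure at 37C in 2% charcoal-stripped FBS, then LiveBLAzer B/G FRET fluorescence.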

[17] = Caspase-3/7 induction in HepG2 cells by small molecules, qHTS assay (AID 1346978); note: nearly all actives have a fitted effect of over 15% in size
Method in brief: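 Wild-type HepG2 cells, 2,000/well, settled 5 hr at 37 C and 5% CO2, then compound-treated for 17 hr; caspase-3/7 activity read by luminescent Caspase-Glo 3/7 after 30 min at room temperature.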

[18] = target: Progesterone receptor (Homo sapiens) (UniProt P06401); assay: qHTS assay to identify small molecule antagonists of the progesterone receptor (PR) signaling pathway (AID 1346795; active = well fitted inhibition curve with a large enough effect in the signal ratio in the repeat runs, not every such curve was filed as active; the % refers to the signal ratio; note: potency is the fitted concentration of half-maximal effect)
Method in brief: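 HEK293T PR-UAS-bla reporter cells in charcoal-stripped serum (2%) received compound after a 6 hr settling period, followed by R5020 agonist at 1 nM final; 16 hr incubation preceded the FRET substrate step and fluorescence measurement.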

[19] = qHTS assay to identify small molecule agonists of the progesterone receptor (PR) signaling pathway - cell viability counter screen (AID 1346799; calls by dose curve; note: nearly all actives have a fitted effect of over 45% in size; note: potency is the fitted concentration of half-maximal effect)
Method in brief: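 Counter screen for cytotoxicity: compound-treated PR-UAS-bla HEK293T cells (16 hr, 37C, 5% CO2) were assayed with CellTiter-Glo, luminescence measured after 30 min at room temperature.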

Measured: Potency

Chain of Thyrotropin-releasing hormone receptor (Homo sapiens) (P34981 whole entry, looked up): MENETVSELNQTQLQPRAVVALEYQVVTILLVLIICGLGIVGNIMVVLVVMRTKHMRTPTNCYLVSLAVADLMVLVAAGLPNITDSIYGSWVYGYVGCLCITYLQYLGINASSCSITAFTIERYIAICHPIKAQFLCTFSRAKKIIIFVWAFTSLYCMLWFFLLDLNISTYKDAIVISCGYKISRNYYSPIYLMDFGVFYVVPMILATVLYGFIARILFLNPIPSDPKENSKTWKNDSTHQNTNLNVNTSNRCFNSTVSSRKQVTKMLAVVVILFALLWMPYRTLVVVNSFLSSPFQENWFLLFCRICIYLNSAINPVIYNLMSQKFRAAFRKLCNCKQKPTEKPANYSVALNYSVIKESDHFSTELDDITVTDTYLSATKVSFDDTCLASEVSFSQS
Chain of Estrogen receptor (Homo sapiens) (P03372 whole entry, looked up): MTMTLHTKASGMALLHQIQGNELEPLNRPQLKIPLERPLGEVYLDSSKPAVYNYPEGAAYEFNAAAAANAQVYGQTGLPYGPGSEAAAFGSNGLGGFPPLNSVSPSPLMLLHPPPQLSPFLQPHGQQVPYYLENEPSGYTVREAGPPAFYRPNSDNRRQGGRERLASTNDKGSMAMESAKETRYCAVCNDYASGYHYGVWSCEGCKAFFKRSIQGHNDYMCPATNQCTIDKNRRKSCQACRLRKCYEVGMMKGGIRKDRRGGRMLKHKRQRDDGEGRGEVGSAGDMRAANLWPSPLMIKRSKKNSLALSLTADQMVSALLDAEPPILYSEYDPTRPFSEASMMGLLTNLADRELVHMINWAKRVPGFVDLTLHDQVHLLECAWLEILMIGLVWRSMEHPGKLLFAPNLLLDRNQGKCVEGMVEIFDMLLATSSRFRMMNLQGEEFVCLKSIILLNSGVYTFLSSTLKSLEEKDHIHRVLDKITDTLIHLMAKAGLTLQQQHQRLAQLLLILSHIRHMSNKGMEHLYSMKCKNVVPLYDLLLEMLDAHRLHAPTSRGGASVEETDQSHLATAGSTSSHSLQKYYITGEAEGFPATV
Chain of Progesterone receptor (Homo sapiens) (P06401 whole entry, looked up): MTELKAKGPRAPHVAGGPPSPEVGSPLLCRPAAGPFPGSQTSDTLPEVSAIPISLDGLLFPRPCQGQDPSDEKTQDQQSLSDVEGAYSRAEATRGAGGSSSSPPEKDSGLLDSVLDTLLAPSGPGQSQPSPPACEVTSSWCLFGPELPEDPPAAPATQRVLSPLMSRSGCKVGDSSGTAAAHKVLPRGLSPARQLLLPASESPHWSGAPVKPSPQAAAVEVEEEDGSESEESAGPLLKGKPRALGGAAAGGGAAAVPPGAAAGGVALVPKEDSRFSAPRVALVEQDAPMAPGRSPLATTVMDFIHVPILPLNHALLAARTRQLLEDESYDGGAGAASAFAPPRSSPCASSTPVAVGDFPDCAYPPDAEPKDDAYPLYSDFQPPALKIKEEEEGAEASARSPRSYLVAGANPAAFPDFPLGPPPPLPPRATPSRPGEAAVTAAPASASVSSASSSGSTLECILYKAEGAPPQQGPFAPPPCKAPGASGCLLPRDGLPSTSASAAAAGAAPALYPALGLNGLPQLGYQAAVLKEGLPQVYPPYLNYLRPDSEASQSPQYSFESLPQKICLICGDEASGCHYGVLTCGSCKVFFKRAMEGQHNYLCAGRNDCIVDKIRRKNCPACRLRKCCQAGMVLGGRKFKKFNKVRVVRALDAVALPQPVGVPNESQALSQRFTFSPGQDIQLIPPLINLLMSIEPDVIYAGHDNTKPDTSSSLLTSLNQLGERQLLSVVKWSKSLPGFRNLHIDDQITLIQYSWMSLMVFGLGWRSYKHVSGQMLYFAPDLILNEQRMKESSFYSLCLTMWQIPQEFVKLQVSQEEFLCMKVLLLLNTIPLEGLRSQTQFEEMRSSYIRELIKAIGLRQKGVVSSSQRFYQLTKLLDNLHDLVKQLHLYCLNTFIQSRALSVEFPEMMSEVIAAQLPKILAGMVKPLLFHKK
Chain of Thyrotropin receptor (Homo sapiens) (P16473 whole entry, looked up): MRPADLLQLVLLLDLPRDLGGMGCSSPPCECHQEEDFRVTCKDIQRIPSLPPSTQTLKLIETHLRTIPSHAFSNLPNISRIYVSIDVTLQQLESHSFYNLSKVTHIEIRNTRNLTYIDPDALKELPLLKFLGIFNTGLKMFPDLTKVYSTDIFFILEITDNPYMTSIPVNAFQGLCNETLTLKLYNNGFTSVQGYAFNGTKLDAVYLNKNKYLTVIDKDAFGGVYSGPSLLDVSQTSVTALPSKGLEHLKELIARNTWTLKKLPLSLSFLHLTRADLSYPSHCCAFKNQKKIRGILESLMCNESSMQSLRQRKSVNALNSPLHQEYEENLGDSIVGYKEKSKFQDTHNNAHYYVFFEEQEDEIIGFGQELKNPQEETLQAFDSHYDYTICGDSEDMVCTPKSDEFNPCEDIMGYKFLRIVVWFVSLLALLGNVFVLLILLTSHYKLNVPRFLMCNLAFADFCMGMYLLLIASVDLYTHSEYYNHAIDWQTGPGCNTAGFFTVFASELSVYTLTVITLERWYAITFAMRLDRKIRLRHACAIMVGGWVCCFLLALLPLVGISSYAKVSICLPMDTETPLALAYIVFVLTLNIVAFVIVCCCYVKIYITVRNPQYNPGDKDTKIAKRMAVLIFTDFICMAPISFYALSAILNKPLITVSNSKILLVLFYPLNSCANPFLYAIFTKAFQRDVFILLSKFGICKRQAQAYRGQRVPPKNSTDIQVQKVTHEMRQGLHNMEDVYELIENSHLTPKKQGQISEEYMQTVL
Chain of Androgen receptor (Homo sapiens) (P10275 whole entry, looked up): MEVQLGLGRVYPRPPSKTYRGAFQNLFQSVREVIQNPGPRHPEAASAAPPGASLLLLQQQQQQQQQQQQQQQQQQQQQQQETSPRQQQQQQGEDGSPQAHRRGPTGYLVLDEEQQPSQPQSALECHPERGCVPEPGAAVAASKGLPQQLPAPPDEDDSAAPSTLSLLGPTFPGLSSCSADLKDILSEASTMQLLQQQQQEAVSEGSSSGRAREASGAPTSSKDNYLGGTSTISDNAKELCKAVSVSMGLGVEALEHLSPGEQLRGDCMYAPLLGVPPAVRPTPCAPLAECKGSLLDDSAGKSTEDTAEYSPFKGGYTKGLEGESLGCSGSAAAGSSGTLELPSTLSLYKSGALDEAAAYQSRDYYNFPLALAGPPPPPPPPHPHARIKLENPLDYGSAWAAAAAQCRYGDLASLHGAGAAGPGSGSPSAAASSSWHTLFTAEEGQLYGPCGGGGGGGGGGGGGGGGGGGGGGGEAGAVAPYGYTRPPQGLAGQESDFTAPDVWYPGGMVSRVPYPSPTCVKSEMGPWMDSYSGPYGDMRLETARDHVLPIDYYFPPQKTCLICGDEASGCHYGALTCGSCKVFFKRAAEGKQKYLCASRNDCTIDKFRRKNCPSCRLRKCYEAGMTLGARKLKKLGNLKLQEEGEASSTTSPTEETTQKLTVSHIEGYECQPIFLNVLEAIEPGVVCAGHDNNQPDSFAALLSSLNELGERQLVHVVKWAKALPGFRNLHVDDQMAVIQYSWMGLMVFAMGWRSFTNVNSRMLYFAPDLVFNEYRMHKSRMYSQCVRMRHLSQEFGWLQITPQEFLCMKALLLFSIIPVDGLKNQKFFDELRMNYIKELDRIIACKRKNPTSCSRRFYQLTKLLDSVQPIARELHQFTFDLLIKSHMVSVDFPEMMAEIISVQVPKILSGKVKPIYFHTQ

CC(C)OC(=S)S
active: [7] 7.7 µM
not listed: [14] | [15] | [16] | [17] | [18] | [19]
inactive: all other assays above

CC(=O)/C=C/c1ccc2c(c1)OCO2
inactive: [14] | [15] | [2] | [5] | [6] | [16] | [8] | [9] | [10] | [17]

CC(C)CC(C)Nc1ccc(Nc2ccccc2)cc1 (stereo not drawn)
inactive: [3] | [5] | [10] | [11] | [12] | [17]
active: [14] 67.4 µM | [6] 60.1 µM | [18] 47.7 µM | [13] 53.5 µM

Clc1ccc(C(Cl)(Cl)Cl)c(Cl)c1
active: [7] 48.9 µM
not listed: [2] | [3] | [5] | [14] | [15] | [16] | [19]
inactive: all other assays above

COP(=O)(OC)SCn1c(=O)oc2cc(Cl)cnc21
active: [13] 30.6 µM
not listed: [1] | [5] | [11] | [12] | [14] | [15] | [17]
inactive: all other assays above

O=C(Nc1ccc2[nH]ccc2c1)c1cc2cc(F)ccc2n1Cc1cccc(F)c1
inactive: [3] | [4] | [19] | [8] | [11] | [12]
active: [18] 12.2 µM | [7] 48.6 µM | [13] 61.1 µM

BrC(Br)C(Br)(Br)Br
active: [11] 34 µM
not listed: [1] | [14] | [15]
inactive: all other assays above

Clc1ccc(CSC(Cn2ccnc2)c2ccc(Cl)cc2Cl)cc1 (stereo not drawn)
inactive: [4] | [8] | [9] | [10] | [11] | [12] | [17]
active: [14] 13.3 µM | [2] 13.3 µM | [7] 6.68 µM

Nc1c(Oc2ccccc2)cc(O)c2c1C(=O)c1ccccc1C2=O
active: [3] 1.88 µM | [6] 26.6 µM
not listed: [1] | [4] | [5] | [13] | [17]
inactive: all other assays above

Oc1c(Cl)c(Cl)cc(Cl)c1Cl
inactive: [2] | [3] | [4] | [6] | [7] | [9] | [10] | [11] | [12] | [17]

Nc1ccc([N+](=O)[O-])cc1Cl
active: [6] 54.5 µM | [18] 54.5 µM
not listed: [1] | [5] | [11] | [12] | [13] | [19]
inactive: all other assays above

Cc1cc(C(C)(C)c2cc(C)c(O)c(C)c2)cc(C)c1O
inactive: [15] | [4] | [6] | [8] | [12]
active: [14] 52.7 µM | [7] 41.8 µM | [19] 59.1 µM

Clc1ccc(CO/N=C(\Cn2ccnc2)c2ccc(Cl)cc2Cl)c(Cl)c1
active: [14] 29.8 µM | [2] 29.8 µM | [7] 21.1 µM | [19] 15 µM
inactive: [4] | [8] | [9] | [10] | [11] | [12]

O=c1ssc(Cl)c1Cl
active: [1] 68.6 µM
inactive: [3] | [6] | [7] | [19] | [9] | [10] | [13]

ClC1=C(Cl)[C@]2(Cl)[C@@H]3[C@@H]4C[C@@H]([C@H]5O[C@@H]45)[C@@H]3[C@@]1(Cl)C2(Cl)Cl
inactive: [3] | [4] | [6]
